This is an account of results in PubChem BioAssay.

Calls of active or inactive are those of the source.

A short description of one experiment: plasmodial surface anion channel blockers, osmotic lysis – cell-based, P. falciparum Indochina, OD700, 18 h, primary screen (AID 1157). To be noted: P. falciparum Indochina infected erythrocytes, osmotic lysis OD700, 18 h; higher = more signal, called active from +8 up or from −8 down.
For the molecule `C=CCOC(=O)[C@@H]1[C@H]2C(=O)O[C@H](c3ccccc3)[C@H](c3ccccc3)N2[C@H](c2ccc(OCCOC(=O)[C@H]3C[C@H]4C(=O)NCC(=O)N4[C@H]3c3cccc(OCCO)c3)cc2)[C@@]12C(=O)Nc1ccc(I)cc12`, the z-score is 1.26 (inactive).

For the molecule `COC(=O)C[C@H]1O[C@@]2(C[C@@H]1[Si](C)(C)C)C(=O)N(C)c1ccccc12`, the z-score was -1.92 (inactive). On the same count and under the same terms, next, `CN(C)CCCC[C@@H]1NC(=O)[C@@H]2C[C@H](C(=O)NCCCCCCNC(=O)CS)[C@H](c3ccc(O)cc3)N2C1=O`: 0.0814 (inactive); `CCOC(=O)C1=CC[C@@H](c2ccc(OC)cc2)N(S(=O)(=O)c2ccc(C)cc2)[C@H]1CC`: -1.62 (inactive).

On to `C=C(CCCC)/C(=C/C[C@H](OC(=O)c1ccncc1)c1ccc(OCCO)cc1)c1cnc2ccccc2c1`, for which the z-score was 1.31 (inactive). As for `COC(=O)[C@@]1(Cc2ccc(F)cc2)[C@H]2c3cc(C(=O)N4CCCC4)n(Cc4cc(F)cc5c4OCOC5)c3C[C@H]2CN1C(=O)c1ccccc1`, the z-score is 0.886 (inactive). `C=C(CCCC)C(=O)CC[C@H](OC(=O)c1ccccc1-c1ccccc1C(=O)O)c1ccc(OCCO)cc1`: the z-score was 0.847 (inactive). The same measure, in the same setting: next, `C[N+](C)(C)CCCCNC(=O)[C@H]1C[C@H]2C(=O)N[C@@H](Cc3ccccc3)C(=O)N2[C@H]1c1cccc(OCCO)c1`: 0.818 (inactive).

A short description of another experiment: S6 kinase pathway phospho-S6 level changes – cell-based, A549, cytoblot, luminescence, serum-stimulated, primary screen (AID 1158).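 Also: serum-stimulated A549 lung adenocarcinoma cells; signal is phosphorylated S6 detected by cytoblot immunostaining with HRP secondary.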 To be noted: 5 h, higher = more signal.
`COC(=O)C(CC#Cc1ccc2c(c1)[C@]1(C(=O)N2)[C@H](C(=O)NC[C@H](O)c2ccccc2)[C@H]2C(=O)O[C@H](c3ccccc3)[C@H](c3ccccc3)N2[C@@H]1c1ccccc1OCCO)C(=O)OC` displayed a z-score of 1.46.

For the molecule `CN(C)CCCNC(=O)[C@@]1(Cc2ccccc2I)c2ccccc2C(=O)N(C2CCCCC2)[C@H]1c1ccc(CO)cc1`, the z-score is -2.25. Still for that read-out and setting: next, `CN1C(=O)C2C=CC(C(O)c3ccc(-c4ccccc4)s3)N(NC(=O)OC(C)(C)C)C2C1=O` (stereo not drawn): -1.06; `CCCNC(=O)[C@@]1(Sc2ccc(C)cc2)CC(=O)N(Cc2ccccc2Cl)[C@@H]1c1ccc(CO)cc1I`: 0.009. Same read-out and setting: then `CN(C)c1ccc(C(O)C2C=CC3C(=O)N(Cc4ccccc4)C(=O)C3N2n2cnnc2)cc1` (stereo not drawn), with 1.02; and `C[C@@H]1ON(c2ccccc2)[C@H](c2ccccc2)[C@H]1C(=O)O`, with 0.0366; and `O=C1[C@H]2C=C(I)[C@H](C[C@@H]2c2ccccc2)[C@@]12CO2`, with -0.164. As for `C=CCC(OC(C)=O)[C@@H]1[C@@H](N(Cc2ccc(-c3cccc(C(F)(F)F)c3)o2)C(=O)c2ccc(-c3ccccc3)cc2)c2cc(OCCCO)ccc2N1C(=O)c1ccc2ccccc2c1` (stereo partly drawn), the z-score was found to be 0.921. Still for that read-out and setting: next, `O=C(NCc1ccc(F)cc1)[C@H]1C[C@H]2C(=O)N3CCC[C@H]3C(=O)N2[C@H]1c1ccc(O)cc1`: 0.505. Still for that read-out and setting: then `N#Cc1ccc(NN2C(C(O)C3CC=CCC3)C=CC3C(=O)N(c4ccccc4)C(=O)C32)cc1` (stereo not drawn), with -0.723; and `CCCNC(=O)[C@@]1(c2ccc([N+](=O)[O-])cc2)CC(=O)N(C(C)C)[C@@H]1c1ccc(CO)cc1`, with 0.0662.

For `CC(C)N1C(=O)C[C@@](C(=O)NCCN2CCOCC2)(c2ccc([N+](=O)[O-])cc2)[C@H]1c1ccc(CO)cc1`, the z-score came out at 0.265. The same measure, in the same setting: then `C[N+](C)(C)CCCC[C@@H]1NC(=O)[C@H]2C[C@@H](C(=O)NCCCCCNC(=O)CS)[C@@H](c3cccc(OCCO)c3)N2C1=O`, with -0.0362; and `[N-]=[N+]=Nc1ccccc1[C@@H]1OC(c2ccc(OCCCO)cc2)=N[C@]1(Cc1ccccc1)C(=O)NCCN1CCOCC1`, with 1.39. For `CCOC(=O)C[C@H]1[C@H](OC(=O)c2ccccc2-c2ccccc2)[C@@H](NC(=O)C2CCCCC2)c2cc(OCCCO)ccc2N1C(=O)c1ccc2ccccc2n1`, the z-score was -0.342. In turn, `NC(=O)N1C(=O)C2C(C1=O)C1C=C(CCCO)C2C(c2ccc(CN3CCCC3)cc2)N1Cc1sc2ccccc2c1Cl` (stereo not drawn) yielded a z-score of 0.457. As for `CC(C)(C)N1CC=CC23O[C@@H]4/C=C\CCCOC(=O)C4[C@H]2C(=O)N(CCCO)[C@@H]3C1=O` (stereo partly drawn), the z-score stood at 0.0241.

In turn, `CC(C)N1C(=O)c2ccccc2[C@](C)(C(=O)NCC(F)(F)F)[C@@H]1c1ccc(CO)cc1` had a z-score of 0.0308. The same measure, in the same setting: next, `COc1ccc(C#Cc2ccc3c(c2)[C@]2(C(=O)N3)[C@H](C(=O)O)[C@H]3C(=O)O[C@H](c4ccccc4)[C@H](c4ccccc4)N3[C@@H]2c2ccccc2OCCO)cc1`: 1.56; `CCCCCC1=C2CNC(Cc3ccccc3)(C(=O)OC)C=C2C(C)C1=O` (stereo not drawn): -0.275.
